Shown are actives, neighbours in structure and some others; about 1.4% of the full set was active somewhere.
Bcl-xL primary – inhibitors of human Bcl-xL; GST-Bcl-xL / FITC-Bim BH3 peptide fluorescence polarization; inhibition, % at 10.9 µM; 320,000 tested, 0.7% active; AID 2129;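 active means inhibition above the mean of all tested compounds plus 3 SD, cutoff set per campaign, cut at about 30% in these data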;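 further: 0% = DMSO wells and 100% = unlabeled Bim-BH3 peptide competitor; inhibitors lower millipolarization by displacing the labeled peptide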
Target sequence (Q07817 whole entry, looked up): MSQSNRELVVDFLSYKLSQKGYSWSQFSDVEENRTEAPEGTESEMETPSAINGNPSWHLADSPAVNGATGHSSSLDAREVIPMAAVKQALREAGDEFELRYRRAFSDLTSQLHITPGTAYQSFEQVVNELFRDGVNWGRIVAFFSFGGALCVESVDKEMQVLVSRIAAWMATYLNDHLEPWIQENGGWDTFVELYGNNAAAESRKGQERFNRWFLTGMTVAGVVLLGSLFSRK
MEX-5 binding – C. elegans MEX-5 TCR-2 RNA binding activity. Q9XUB2. MEX-5/FITC-TCR2 RNA binding, fluorescence polarization; active compounds read low. activity score (negative = inhibition of binding), % at 10 µM. 300,000 tested, 0.38% active. AID 1832;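 active means inhibition past about -25% in most replicates, and total fluorescence under double the plate's negative control median, limit read from the data; inconclusive means replicates evenly split on the limit, or fluorescence at least double controls; inactive means too little inhibition in most replicates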;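 further: 0% = DMSO and -100% = 5 µM competing unlabeled TCR2 RNA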
MCL1-BIM inh – inhibitors of human MCL1 binding to BIM-BH3 peptide; GST-MCL1 / FITC-Bim-BH3 fluorescence polarization; 320,000 tested, 0.68% active; inhibition, % at 10.9 µM;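 active means inhibition above the mean inhibition of all tested compounds plus 3 SD, set per campaign, cut at about 40% in these data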;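 further: 0% = DMSO wells and 100% = unlabeled Bim-BH3 peptide control; higher means more loss of mP so more displacement of Bim peptide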
GLD-1 TGE inh – GLD-1-TGE RNA interaction inhibition (C. elegans); Q17339; inhibition, % at 5.96 µM; 320,000 tested, 0.44% active; purified GLD-1 + fluorescein TGE RNA, fluorescence polarization; AID 2280;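 active means percent inhibition above a per-plate cutoff, the plate mean of test compounds plus 3 SD, cut at about 30% in these data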;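 further: 0% = DMSO wells with GLD-1 and probe and 100% = wells lacking GLD-1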
Target sequence (Q17339 whole entry, looked up): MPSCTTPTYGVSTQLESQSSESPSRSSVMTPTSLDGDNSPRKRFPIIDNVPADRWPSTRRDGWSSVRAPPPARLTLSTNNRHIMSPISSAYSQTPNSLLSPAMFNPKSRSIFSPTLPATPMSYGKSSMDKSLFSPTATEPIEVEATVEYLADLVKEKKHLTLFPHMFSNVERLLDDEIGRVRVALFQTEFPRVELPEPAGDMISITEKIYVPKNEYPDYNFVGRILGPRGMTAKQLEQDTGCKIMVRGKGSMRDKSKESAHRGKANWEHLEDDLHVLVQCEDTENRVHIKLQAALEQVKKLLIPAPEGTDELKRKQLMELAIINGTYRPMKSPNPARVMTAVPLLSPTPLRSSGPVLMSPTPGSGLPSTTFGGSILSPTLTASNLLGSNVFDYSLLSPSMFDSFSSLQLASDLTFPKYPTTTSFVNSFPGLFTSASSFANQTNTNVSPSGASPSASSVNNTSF
E coli Lon inh – inhibitors of E. coli Lon protease | purified E. coli Lon protease, fluorescence polarization | inhibition, % at 7.94 µM | 360,000 tested, 0.42% active | AID 602123; in the data active means inhibition above about 13%, passing the limit was not always enough;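 further: 0% = enzyme with probe and DMSO and 100% = no enzyme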
Bcl-xL conf – Bcl-xL (human) inhibition, MCL1 counter-screen confirmation. shares compounds with MCL1-BIM inh. GST-Bcl-xL / FITC-Bim BH3 peptide FP binding. inhibition, % at 10.9 µM. 1,700 tested, 54% active;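 active means inhibition above a cutoff equal to the mean inhibition of all tested compounds plus 3 SD, cut at about 30% in these data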;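 further: 0% = DMSO wells and 100% = unlabeled Bim BH3 control peptide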
MCL1 BIM confirm – MCL1-BIM-BH3 interaction inhibition, confirmation | AID 2168 | inhibition, % at 10.9 µM | shares compounds with MCL1-BIM inh | 1,700 tested, 61% active | GST-MCL1 / FITC-Bim-BH3 fluorescence polarization;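 active means inhibition above the average of all tested compounds plus 3 SD, cut at about 40% in these data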;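 further: 0% = DMSO wells and 100% = unlabeled Bim-BH3 control peptide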
Active calls of the source: *; ? = inconclusive; / = no result given; + = active, no number.

SMILES | Bcl-xL primary | MEX-5 binding | MCL1-BIM inh | GLD-1 TGE inh | E coli Lon inh | Bcl-xL conf | MCL1 BIM confirm
CCOC(=O)C1CCCN(C/C=C/c2ccccc2)C1 (configuration not stated) | / | -1.3 | / | / | -1.3 | / | /
C/C(=N/NC(=O)c1nnn(-c2nonc2N)c1CSc1ccc(Cl)cc1)c1ccncc1 | / | / | / | / | -6.2 | / | /
Cc1ccc(N(CC(=O)NCc2ccco2)C(=O)CNS(=O)(=O)c2ccccc2)c(C)c1 | 5.8 | 1.5 | 42.4* | -3.1 | 3.0 | 3.0 | -14.9
CC1(C)CNC(=O)CC(C)(C)N1 | 6.7 | 3.3 | 10.5 | 0.3 | 9.9 | / | /
COc1cc(C2C3CN(C)CC=C3C(C#N)=C(N)C2(C#N)C#N)ccc1OC(C)C (configuration not stated) | 59.6* | -29.6* | 65.8* | 12.2 | 8.5 | 20.5 | 27.2
NC1=NC(=O)/C(=C\c2ccco2)S1 | 55.1* | -17.5 | 83.8* | 12.2 | -8.9 | 43.5* | 63.8*
COc1cccc(OCCCn2cc(/C=C3/C(=N)N4C=C(C)SC4=NC3=O)c3ccccc32)c1 | 58.7* | -29.2* | 66.0* | 6.3 | -5.2 | 10.1 | 14.6
CC1(C)CCN2CCC(C)(C)c3c(O)ccc1c32 | 141.1* | -14.9 | 170.5* | 76.7* | -145.3 | 29.4 | 25.0
COc1ccc(NC(=O)CN(C)C(=O)c2cccc(-n3cccc3)c2)cc1 | 8.9 | -1.4 | 48.0* | 1.4 | -4.7 | 4.5 | 27.1
CNC(=O)c1ccsc1NC(=O)CS(=O)(=O)c1ccccc1 | 4.2 | 0.6 | -2.3 | 5.5 | -4.8 | / | /
CCCCC1=CC2=C(c3ccco3)C(=O)C(C)(OC(=O)c3ccc(OC)cc3)C(=O)C2=CN1c1ccccc1 (configuration not stated) | 49.0* | 1.0 | 49.5* | 43.5* | 9.7 | 1.6 | -10.5
CN(C)C(=O)N1CCN(C(=O)N2CCOCC2)CC1 | 158.1* | 0.9 | 139.4* | 100.8* | -7.4 | 3.3 | 7.0
CCN(CC)C(=O)Oc1ccc(Br)cc1C(=O)Nc1ccc(F)cc1F | 3.4 | 1.0 | 3.7 | 1.5 | 1.0 | / | /
CCN1CCc2c(C#N)c(N3CCCCC3)nc(NCc3ccccc3)c2C1 | 21.8 | -0.6 | 15.7 | 13.9 | 7.9 | / | /
O=C(NCc1ccc(OC(F)(F)F)cc1)c1cccc2c1C(=O)c1ccc(N3CCCC3)cc1S2(=O)=O | / | / | / | 6.3 | -15.1 | / | /
COc1cccc(CN2C(=O)c3cccc(N)c3C2=O)c1 | 50.2* | -21.4 | 57.7* | 43.6* | 18.0 | 33.1* | 53.3*
COC(=O)c1cc(NC(=O)c2cccc([N+](=O)[O-])c2C)ccc1Cl | 3.1 | -1.1 | -0.9 | 5.2 | -1.7 | / | /
CC1(C)C(=O)OC(/C=C\c2cccc([N+](=O)[O-])c2)C(C)(C)C1=O (configuration not stated) | 3.5 | -1.4 | 2.2 | 7.1 | -4.4 | / | /
COc1ccc(-c2sc(NC(=O)c3ccc(C)cc3)nc2-c2ccc([N+](=O)[O-])cc2)cc1 | -9.9 | 3.3 | -17.6 | -11.9 | 3.2 | / | /
O=C(CSc1nnc(SCc2ccccc2)s1)N/N=C/C=C/c1ccco1 | 9.0 | 1.5 | 57.7* | 5.1 | -11.2 | 22.9 | 66.6*
COC(=O)CCCC1=CC2=CC(=O)C(C)(OC(=O)c3cccs3)C(=O)C2=CO1 (configuration not stated) | 104.8* | -49.0* | 121.5* | 93.3* | / | 52.7* | 69.1*
COc1cc(/C=C2\CCc3c2nc2ccccc2c3C(=O)O)cc(OC)c1OC | 20.2 | -25.8* | 75.9* | 1.8 | -10.0 | 29.8 | 75.2*
O=C(O)CCCCC1CCSS1 (configuration not stated) | 21.3 | ? | 102.2* | 3.0 | -7.2 | 23.6 | 104.3*
O=c1oc2c3c4c(cc2c(C(F)(F)F)c1CCN1CCOCC1)CCCN4CCC3 | 107.3* | ? | 121.6* | 65.3* | -11.5 | 107.4* | 115.6*
O=C(Nc1ccccc1Cl)c1cc(C2CCCN(C(=O)c3ccccc3)C2)on1 (configuration not stated) | / | / | / | / | -12.3 | / | /
SMILES | Bcl-xL primary | MEX-5 binding | MCL1-BIM inh | GLD-1 TGE inh | E coli Lon inh | Bcl-xL conf | MCL1 BIM confirm
COC(=O)CCCC1=CC2=CC(=O)C(C)(OC(=O)c3ccc(Cl)nc3)C(=O)C2=CO1 (configuration not stated) | 54.5* | -35.0* | 66.1* | 57.4* | / | 46.0* | 69.4*
O=c1[nH]c(NCCO)c(N=Cc2ccccc2)c(=O)[nH]1 | 13.5 | -5.7 | 10.0 | 4.2 | 10.6 | / | /
CN(Cc1ccon1)C(=O)CC1C(=O)NCCN1Cc1ccc(F)c(F)c1 (configuration not stated) | 12.9 | 0.0 | 17.1 | 12.1 | -1.4 | / | /
CC(=O)c1ccc(NC(=O)CSc2nnc(C3CC3)n2C2CC2)cc1 | / | / | / | -2.7 | -0.2 | / | /
CC(=O)OCC1=C(C(=O)O)N2C(=O)C(NC(=O)c3ccc(COc4ccc(Cl)cc4)o3)C2SC1 (configuration not stated) | 6.8 | 1.1 | 23.9 | 0.3 | -7.4 | / | /
O=C(Nc1cccc(-c2cnc3ccccc3n2)c1)C1CC(=O)N(c2ccccc2)C1 (configuration not stated) | 7.6 | -3.4 | 8.1 | 7.3 | -4.2 | / | /
Cc1ccc(S(=O)(=O)N2CCCCC2)cc1NC(=O)c1ccccn1 | -7.8 | 0.0 | -12.5 | 3.0 | 0.3 | / | /
COC(=O)C(Cc1ccccc1)NC(=O)C(CC(C)C)NC(=O)OC(C)(C)C (configuration not stated) | 4.4 | -3.7 | 2.6 | 1.9 | 6.1 | / | /
O=C(NCc1ccc2[nH]c3c(c2c1)CCCC3)N1CCOCC1 | 64.3* | -13.7 | 66.5* | 40.2* | / | 52.6* | 72.4*
O=C(Nc1ccccc1)c1nn(-c2cccc(C(F)(F)F)c2)ccc1=O | 6.8 | -1.0 | 5.5 | -0.1 | -6.0 | / | /
C[C@H](NC(=O)C1CC(=O)N(c2ccc3c(c2)OCCO3)C1)C(=O)NC1CCCC1 (some centres not stated) | 4.2 | -1.2 | -1.0 | 0.2 | -9.7 | / | /
COc1ccccc1NS(=O)(=O)c1ccc(N/N=C/c2ccccc2OCC(=O)O)c([N+](=O)[O-])c1 | 135.8* | 2.2 | 140.6* | 94.2* | 8.9 | 184.5* | +
Oc1cccc(O)c1O | 14.4 | / | 62.7* | 17.2 | / | 29.9 | 41.8*
CNc1ccccc(-c2ccc3cc4c(cc3n2)OCO4)c1=O | 91.3* | -12.6 | 114.0* | 13.9 | 11.6 | 34.4* | 33.0
Cc1c(C)n(C)c2ccc(C(=O)Nc3cccc4ccccc34)cc12 | 0.4 | 3.5 | -13.0 | -0.9 | -7.1 | / | /
COC(=O)c1cc(NC(=O)Cc2cccs2)cc(C(=O)OC)c1 | 2.2 | -2.8 | 44.5* | -3.7 | -4.6 | 2.9 | 27.6
NC1=NC(=O)/C(=C/c2ccc(-c3ccc(S(N)(=O)=O)cc3)o2)S1 | 23.9 | -40.1* | 50.0* | 5.3 | -31.6 | 40.7* | 39.1
COc1cc(NC(=O)NS(=O)(=O)c2ccc(C)cc2)cc(OC)c1 | 3.2 | 0.8 | 1.4 | -3.6 | 8.3 | / | /
